Columns and labels:
Assay in all cases: PBM binding z-score (relative to random genomic background probes); higher = stronger binding; sequences stand for … in GC…GCGATTGACAGCGTAGAATGAAGG
[1] = test system: RARb homodimer (NR concentration 270 nM)
Summary of the method: (§1)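 Random background probes are the reference for binding z-scores. These scores derive from regression-normalized fluorescence on custom Agilent 4×180K protein-binding microarrays incubated 1 h with ligand-free nuclear receptor dimers. Binding was detected with antibodies against each partner (one per run).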

[2] = test system: RARg:RXRa (NR concentration 270 nM, RXRa partner concentration 90 nM)
Summary of the method: as §1

[3] = test system: RARg homodimer (NR concentration 270 nM)
Summary of the method: as §1

[4] = test system: RXRa DBDmut IVT, anti-RXR (DBD mutation: RXRa K156A/R161A, NR concentration 90 nM)
Summary of the method: as §1

[5] = test system: RXRa homodimer (NR concentration 180 nM)
Summary of the method: as §1

[6] = test system: THRa:RXRa (NR concentration 90 nM, RXRa partner concentration 90 nM)
Summary of the method: as §1

[7] = test system: THRa homodimer (NR concentration 90 nM)
Summary of the method: as §1

[8] = test system: VDR homodimer (NR concentration 270 nM)
Summary of the method: as §1

Sequence | PBM binding z-score [1] | PBM binding z-score [2] | PBM binding z-score [3] | PBM binding z-score [4] | PBM binding z-score [5] | PBM binding z-score [6] | PBM binding z-score [7] | PBM binding z-score [8]
GCATATATGTAATACAAGGTGAAAGTCCGATTGT | 0.691 | 0.257 | 0.615 | 0.612 | 0.52 | 2.79 | 1.14 | -0.0295
AGAATGAGGTTACCATAGATCAGGGAAACGCTTG | 0.58 | 1.89 | 1.72 | 1.13 | 2.38 | 2.59 | 0.611 | 0.117
TCTTGTAGATCGAGCAGGTTAAGAAAGCCTGAGT | -0.141 | -0.28 | -0.423 | 0.213 | 0.0253 | 0.0849 | -0.506 | -0.257
CCTCGGAGGACAACAGGAGGTCCGAGCTGCCAGA | 0.279 | 0.372 | 0.854 | -0.16 | -0.455 | 0.4 | -0.324 | -0.197
TCGAGTAGGTTAAGGGCATTCAGAATGGCGTCGA | 1.47 | 1.08 | 1.23 | 0.693 | 1.18 | 2.16 | 0.794 | 1.14
CCTTACGGGTCACTCCAGGATATAGCATCGGAGT | 2.33 | 4.02 | 3.98 | 1.43 | 4.06 | 4.39 | 0.217 | 1.23
CCTCTGAGGACAACAGGAGGTCAGAGCTGCCAGA | 3.48 | 3.66 | 3.51 | 1.29 | 1.78 | 3.92 | 3.02 | 1.69
CCTTTCGGGTCAAGGTTATAGCACGGGTGGTACG | 3.76 | 5.07 | 5.07 | 2.03 | 5.56 | 3.97 | 3.16 | 1.97
ATCTCTAGGTAACCAAGTTCAGTGAGTGCCGAAC | 1.55 | 0.591 | 0.796 | 1.34 | 0.412 | 1.52 | 0.776 | 2.83
GCTAGCAGGCCATTTGGGTCAATCAATGACGGGC | 1.62 | 0.878 | 1.21 | 0.0646 | 0.805 | 1.87 | 0.12 | -0.0302
GCTTGTAGATCAAGGTTCAGAAAGACTAAGCTAA | 0.239 | 0.226 | 0.173 | 1.09 | 0.62 | -0.139 | -0.807 | 1.33
CGAACTACGTCAAGGACAGTGAATCTCCGCACGC | 0.242 | -0.205 | 0.151 | 0.114 | 0.0152 | 1.67 | 1.13 | 0.0374
CGTTAAAGTTCAAGGTAACGTAACAGAAAGCAGC | 3.54 | 4.91 | 5.74 | 4.35 | 3.98 | 2.78 | 1.23 | 3.34
CATTCAGGGTCAGCTAGGCCAGAGTAGGGACGGC | 3.59 | 4.64 | 5.03 | 2 | 5.08 | 3.44 | 1.31 | 1.42
CCTAGCAAGCCAGGGTCACTCAAGCATTTCGCTT | 2.62 | 2.97 | 2.62 | 0.907 | 3.86 | 3.03 | 1.1 | 1.69
CCTACTGGTCCATCAGGTCATTGATATCAACGTT | 2.5 | 1.6 | 1.47 | 1.04 | 1.28 | 3.41 | 3.29 | 2.02
TCGAGTAGGTTAGGGACATTCAGAATGGCGTCGA | 0.458 | 0.15 | 0.37 | 0.229 | 0.221 | 2 | 0.953 | 0.358
CAAACTAGGTCAAGGACAGTGAATCTCCGCACGC | 3.29 | 3.69 | 4.39 | 1.7 | 2.79 | 3.27 | 2.33 | 0.901
TCTTGAAGATCAACAGGAGGTTAAGAAAGATCGA | 0.572 | 1.45 | 0.367 | 0.56 | 1.25 | 0.975 | -0.383 | -0.404

Sequence | PBM binding z-score [1] | PBM binding z-score [2] | PBM binding z-score [3] | PBM binding z-score [4] | PBM binding z-score [5] | PBM binding z-score [6] | PBM binding z-score [7] | PBM binding z-score [8]
CTACCAAGGTGAATAAGGTCGTTGATTACTATTC | 2.05 | 1.54 | 1.21 | 1.38 | 1.71 | 3.6 | 2.67 | 2.68
CTCGAAAGGTCGGGCTCAGGTGAGTATACCAAAC | 2.49 | 4.07 | 3.19 | 0.869 | 3 | 3.46 | 1.06 | 0.356
CCTTACGGGTCAAGGTGATAGCACGGGTGGTACG | 3.13 | 4.81 | 4.64 | 0.497 | 5.2 | 2.94 | 0.765 | 0.801
CGAACTAGGTCAAGGATAGTGAATCTCCGCACGC | 3.08 | 3.74 | 4.44 | 1.47 | 2.58 | 2.67 | 1.35 | 0.279
CATTACGGGTCAAGGTTATAGCACGGGTGGTACG | 3.78 | 5.08 | 5.37 | 1.61 | 6.03 | 3.51 | 1.29 | 2.04
GCTAGCAGGCCATTTGGGTGACTCAATGACGGGC | -0.273 | -0.23 | 0.0183 | -0.541 | -0.076 | 0.189 | -0.653 | -0.481
CGAACTAGGTCAAGGACAGTGATTCTCCGCACGC | 3.36 | 3.83 | 4.62 | 1.49 | 2.77 | 3.42 | 2.19 | 0.466
TCATATAGGTAATACAGGTGAAATTCGGCATCTA | 0.536 | 0.764 | 0.496 | 1.51 | 1.34 | 1.04 | 0.421 | 0.0975
AGAAGGAGGTTAAGATCAGGGAAACAGAATACAT | 1.51 | 1.73 | 1.36 | 0.0542 | 1.96 | 1.94 | 0.811 | 0.91
TAGCCTAGGTCATCGGCCAGTATACCACGCGAAC | 2.9 | 4.27 | 4.72 | 1.02 | 3.08 | 2.76 | 1.11 | 0.802
GGGACGAGGGCATTCGAGTTGATAGCATGGCGAT | 1.01 | 1.19 | 1.58 | 2.93 | 0.775 | 3.52 | -0.0645 | 3.06
ATCTCTAGGTAAGACTCAGTTTAGTGAAGAACGC | 0.134 | 0.228 | 0.235 | 0.443 | -0.191 | 0.364 | 0.619 | 0.252
ACAGACAGGTGATGAAGGTAACTCTGGCTATCAT | -0.162 | 0.325 | 0.249 | -0.432 | 0.387 | 0.0574 | -0.327 | -0.648
GCGACTGGGGCATCCGCAGGTTACCATAACTTAA | 0.945 | 1.31 | 0.446 | 0.00577 | 0.41 | 1.21 | -0.198 | -0.454
TCTATTAATTGATTAGGGCAACCGAAACAGCGGA | 0.555 | 0.404 | 0.432 | 0.717 | 0.315 | 0.691 | 0.741 | 1.36
TCTAGGAGGCCAGAGGGTCACTCAAGAGGTACGG | 3.01 | 3.09 | 2.32 | 0.451 | 2.66 | 1.7 | 0.0241 | 0.313
ACGGACAGGTGAGTGAAGGTAACTCAGCTGGACG | 0.226 | 0.31 | 0.674 | -0.495 | 0.344 | 1.69 | -0.483 | -0.502
CGTCCAAGGGCAGAGAGGTCAGTGAATGCCGAGT | 4.03 | 3.5 | 4.06 | 1.49 | 2.27 | 2.68 | 0.704 | 3.19
CCTATTAGGTGACCATAAGGGCAACCGAAGCTCG | 2.13 | 2.09 | 1.22 | -0.22 | 1.08 | 2.64 | 1.52 | 0.127

Sequence | PBM binding z-score [1] | PBM binding z-score [2] | PBM binding z-score [3] | PBM binding z-score [4] | PBM binding z-score [5] | PBM binding z-score [6] | PBM binding z-score [7] | PBM binding z-score [8]
ACTAGCAGGCCAAGTTTGGGTCAGTCAAACAAAG | 1.85 | 1.65 | 0.925 | -0.416 | 0.0586 | 1.62 | 0.427 | -0.265
CGTCCAAGGTCATAGGAGGTCAGTGTAGACAGAT | 5.63 | 6.73 | 7.24 | 3.82 | 6.53 | 5.46 | 3.59 | 4.71
CCTACTGGGCCACGGTCATTGATCAGTCAAAGCA | 1.5 | 0.43 | 0.896 | -1.25 | -0.391 | 0.204 | -0.144 | -0.135
AGAATTAGGTTATTAAGATCAGGGAATTGCGGTC | 0.844 | 0.403 | 0.569 | 0.599 | 0.275 | 0.913 | 0.502 | 0.494
ACAGACAGGTGCGTGAAGGTAACTCAGCTGGACG | -0.567 | -0.319 | -0.0259 | -0.249 | -0.0792 | -0.227 | -0.945 | -0.569
CCTACTGGGCCACAAAGGTCATTGATGCCGATAA | 4.64 | 5.33 | 4.68 | 1.13 | 6.32 | 3.38 | 0.818 | 3.31
AGTCAAAGTTCAGGACGAGGTAACGAAAAGCACG | 2.94 | 4.74 | 4.62 | 2.71 | 3.34 | 3.75 | 1.77 | 2.11
TCTCGGAGGACACGAAGGGTCAGAGCTCGACATC | 3.84 | 3.26 | 3.44 | 0.595 | 2.4 | 2.92 | 0.541 | 0.624
CCTTACGGGTCAATGTTATAGCACGGGTGGTACG | 2.54 | 4.03 | 3.85 | 0.842 | 4.04 | 1.85 | -0.227 | 0.834
ATCTCTAGGTAACAATTTCAGTGAAAGAGAGGAC | 0.316 | 0.547 | 0.814 | 0.235 | 0.51 | 1.06 | 0.784 | 0.542
CATACAGGGTCTGCTAGGCCAGAGTAGGGACGGC | -0.0672 | -0.0355 | 0.276 | -0.952 | 0.034 | 0.13 | -0.32 | -0.486
ATCTTTAGGTAAAAGTTCAGTGAATCCCGAGGAT | 2.61 | 1.69 | 1.85 | 1.27 | 1.57 | 1.76 | 0.573 | 1.63
TCTTATAGGTAAAGGTGAAAGTCGAACGATATGA | 1.59 | 1.84 | 1.45 | 1.1 | 2.43 | 1.39 | 0.153 | 0.315
ACTAGCAGGCCAAGTTAGGGTCACTCAAACAAAG | 3.53 | 4.02 | 2.89 | -0.159 | 3.35 | 4.14 | 2.34 | 1.18
GCTTGTAGATCAAGGTTAAGAAAGACTAAGCTAA | 0.0928 | 0.389 | 0.229 | -0.146 | 0.904 | 1.14 | -0.422 | -0.377
ATATGTACGTTAAGGGTCATTCAGGTTGGTTCGC | 3.82 | 3.89 | 2.96 | 2.12 | 4.64 | 3.3 | 1.45 | 4.32
ATCGAAAGGTCGACGAGGTAAGTATACACCGTTT | 2.39 | 3.89 | 3.66 | 1.2 | 4.03 | 3.14 | 0.239 | 0.679
ACTATTAGTTGACTTAGGGCAACTGATACGACGC | 0.726 | 0.872 | 1.07 | 0.417 | 0.497 | 1.31 | 0.235 | 0.0906
ATCGAAAGGTCGAGGTGCGTATAGAGAAAGGGAA | 2.47 | 4.3 | 4.33 | 0.96 | 4.37 | 1.77 | -0.562 | 0.304
